Calls of active or inactive are those of the source. Rule for the calls: active = hit-call score of the fitted dose curve at least 0.9, where 1 is the maximum; inactive = score below 0.9.
Columns and labels:
[1] = ATG_CRE_CIS: Attagene CIS-FACTORIAL HepG2 Assay for human cAMP Responsive Element (CRE) binding protein 3 (AID 2282926); conditions: HepG2 CRE cis-reporter, Attagene multiplexed mRNA; actives raise or lower the signal
Method in brief: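 Human liver HepG2, transient MRTU transfection, 24 h compound exposure. Total RNA → oligo(dT) RT → PCR → 6-FAM primer extension → HpaI cut → CE. Activity called both directions vs DMSO.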

[2] = molecular target: CCAAT/enhancer-binding protein beta (Homo sapiens) (UniProt P17676); test: ATG_C_EBP_CIS: Attagene CIS-FACTORIAL HepG2 Assay for human CCAAT/Enhancer Binding Protein (C/EBP) beta (AID 2282927); conditions: HepG2 Attagene cis-factorial transcription factor reporter; actives raise or lower the signal
CCAAT/enhancer-binding protein beta (Homo sapiens), sequence (P17676 whole entry, looked up): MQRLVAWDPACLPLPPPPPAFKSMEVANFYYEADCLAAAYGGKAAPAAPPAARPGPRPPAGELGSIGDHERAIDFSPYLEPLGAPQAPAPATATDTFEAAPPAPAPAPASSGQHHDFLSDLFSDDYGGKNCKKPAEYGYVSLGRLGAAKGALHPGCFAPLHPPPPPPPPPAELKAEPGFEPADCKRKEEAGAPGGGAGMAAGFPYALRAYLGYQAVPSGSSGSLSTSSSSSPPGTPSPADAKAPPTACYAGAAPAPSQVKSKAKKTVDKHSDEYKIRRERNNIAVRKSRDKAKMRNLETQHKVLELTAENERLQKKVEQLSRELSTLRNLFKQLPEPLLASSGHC
Method in brief: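 RT-PCR/capillary electrophoresis fluorescence of reporter mRNA, 24 h post-dose, in HepG2 cells carrying transfected cis-promoter reporter units. Bidirectional curve fitting against DMSO baseline captures gain or loss of signal.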

[3] = ATG_CMV_CIS: Attagene CIS-FACTORIAL HepG2 Assay for human CMV (Internal Marker) (AID 2282928); conditions: HepG2 CMV promoter reporter, transcription factor profiling; actives raise or lower the signal;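 note: endpoint acts as a background internal control marker rather than a target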
Method in brief: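 HepG2 cells transiently transfected with multiple cis-regulated reporter units; 24 h compound exposure. Reporter mRNA quantified by RT-PCR, 6-FAM primer-extension labeling, HpaI digestion and capillary electrophoresis; bidirectional fitting against DMSO baseline.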

[4] = ATG_DR4_LXR_CIS: Attagene CIS-FACTORIAL HepG2 Assay for human Liver X Receptor (LXR), DR4 submotif (AID 2282929); conditions: HepG2 Attagene DR4 cis-reporter, mRNA transcription; actives raise or lower the signal
Method in brief: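 HepG2, transient MRTU transfection, cis-element (DR4) promoter; 24 h compound exposure; total RNA → oligo(dT) RT → PCR → 6-FAM primer extension → HpaI cut → CE. Gain/loss vs DMSO, bidirectional fit.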

[5] = molecular target: Aryl hydrocarbon receptor (Homo sapiens) (UniProt P35869); test: ATG_Ahr_CIS: Attagene CIS-FACTORIAL HepG2 Assay for human Aryl Hydrocarbon Receptor (Ahr) (AID 2282930); conditions: HepG2 AhR cis-factorial reporter transcription; actives raise or lower the signal
Aryl hydrocarbon receptor (Homo sapiens), sequence (P35869 whole entry, looked up): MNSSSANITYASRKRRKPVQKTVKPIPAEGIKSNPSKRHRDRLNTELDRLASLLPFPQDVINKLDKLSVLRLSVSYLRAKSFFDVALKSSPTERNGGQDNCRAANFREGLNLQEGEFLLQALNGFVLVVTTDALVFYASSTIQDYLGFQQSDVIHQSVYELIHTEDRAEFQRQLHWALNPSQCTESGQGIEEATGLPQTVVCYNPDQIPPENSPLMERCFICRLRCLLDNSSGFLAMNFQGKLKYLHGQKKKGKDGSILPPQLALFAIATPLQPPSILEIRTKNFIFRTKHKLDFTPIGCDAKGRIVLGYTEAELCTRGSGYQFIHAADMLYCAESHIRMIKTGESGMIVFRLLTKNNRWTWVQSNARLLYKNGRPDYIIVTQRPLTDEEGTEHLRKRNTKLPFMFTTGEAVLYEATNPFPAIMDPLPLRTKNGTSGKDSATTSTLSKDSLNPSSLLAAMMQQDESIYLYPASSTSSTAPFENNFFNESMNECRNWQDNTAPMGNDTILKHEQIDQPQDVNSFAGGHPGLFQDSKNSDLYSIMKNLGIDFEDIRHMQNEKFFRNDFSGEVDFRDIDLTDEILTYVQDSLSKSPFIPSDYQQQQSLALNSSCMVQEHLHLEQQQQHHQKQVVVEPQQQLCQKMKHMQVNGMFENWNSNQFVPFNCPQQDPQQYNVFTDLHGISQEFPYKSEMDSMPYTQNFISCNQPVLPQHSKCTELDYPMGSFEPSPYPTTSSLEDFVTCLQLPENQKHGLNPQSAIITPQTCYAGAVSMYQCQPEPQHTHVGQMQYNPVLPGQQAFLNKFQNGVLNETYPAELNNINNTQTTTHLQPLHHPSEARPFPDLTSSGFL
Method in brief: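 HepG2 cells transiently transfected with cis-element-driven multiplexed reporter transcription units; endogenous transcription factor activity measured as reporter mRNA 24 h after dosing. RT-PCR, 6-FAM labelling, HpaI digestion, capillary electrophoresis; bidirectional fitting versus DMSO baseline.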

[6] = ATG_AP_1_CIS: Attagene CIS-FACTORIAL HepG2 Assay for human Activator Protein 1 (AP-1) (AID 2282931); conditions: HepG2 Attagene cis-factorial AP-1 reporter mRNA; actives raise or lower the signal
Method in brief: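 Transient MRTU transfection of HepG2 → 24 h chemical treatment → RNA isolation, RT-PCR, 6-FAM labelling, HpaI digest → capillary electrophoresis. Fit: bidirectional, DMSO negative control.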

[7] = ATG_AP_2_CIS: Attagene CIS-FACTORIAL HepG2 Assay for human Activator Protein 2 (AP-2) (AID 2282932); conditions: HepG2 AP-2 cis-reporter, Attagene transcription factor profiling; actives raise or lower the signal
Method in brief: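 HepG2 cells were transiently transfected with multiple cis-promoter reporter transcription units and dosed for 24 h. Reporter mRNA was measured by RT-PCR with capillary electrophoresis fluorescence; bidirectional fits relative to DMSO baseline.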

[8] = ATG_BRE_CIS: Attagene CIS-FACTORIAL HepG2 Assay for human Bone Morphogenetic Protein (BMP) Response Element (BRE) (AID 2282933); conditions: HepG2 BMP response element reporter, Attagene transcription factor profiling; actives raise or lower the signal
Method in brief: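 Transient MRTU transfection of human HepG2 liver cells; 24 h compound treatment; total RNA isolated, reverse-transcribed, PCR-amplified, 6-FAM labelled, HpaI-cut, capillary electrophoresis. DMSO = negative control/baseline, bidirectional fit.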

[9] = molecular target: Retinoic acid receptor alpha (Homo sapiens) (UniProt P10276); test: ATG_DR5_RAR_CIS: Attagene CIS-FACTORIAL HepG2 Assay for human Retinoic Acid Receptor Alpha (RARE), DR5 submotif (AID 2282934); conditions: HepG2 Attagene cis-factorial RARE DR5 reporter, mRNA; actives raise or lower the signal
Retinoic acid receptor alpha (Homo sapiens), sequence (P10276 whole entry, looked up): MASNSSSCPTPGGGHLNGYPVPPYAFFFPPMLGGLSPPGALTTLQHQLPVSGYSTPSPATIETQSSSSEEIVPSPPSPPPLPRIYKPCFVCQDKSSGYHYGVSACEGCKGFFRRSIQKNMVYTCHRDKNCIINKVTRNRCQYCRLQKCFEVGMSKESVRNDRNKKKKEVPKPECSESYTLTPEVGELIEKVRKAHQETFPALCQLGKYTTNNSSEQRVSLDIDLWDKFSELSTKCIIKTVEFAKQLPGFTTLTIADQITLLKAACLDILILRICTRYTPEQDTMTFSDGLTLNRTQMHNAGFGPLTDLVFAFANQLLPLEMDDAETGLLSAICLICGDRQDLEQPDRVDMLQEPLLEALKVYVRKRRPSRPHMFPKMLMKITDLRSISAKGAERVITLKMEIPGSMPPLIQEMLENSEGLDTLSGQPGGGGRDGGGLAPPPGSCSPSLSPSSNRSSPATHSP
Method in brief: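 HepG2 cells transiently transfected with multiplexed reporter units under cis (DR5 RARE) promoters, so endogenous transcription factor activity is measured. After 24 h compound exposure, reporter mRNA is quantified by RT-PCR with fluorescent labelling and capillary electrophoresis; bidirectional fitting versus DMSO.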

[10] = molecular target: Transcription factor E2F1 (Homo sapiens) (UniProt Q01094); test: ATG_E2F_CIS: Attagene CIS-FACTORIAL HepG2 Assay for human E2F Transcription Factor 1 (AID 2282935); conditions: HepG2 Attagene cis-reporter, E2F reporter RNA transcripts; actives raise or lower the signal
Transcription factor E2F1 (Homo sapiens), sequence (Q01094 whole entry, looked up): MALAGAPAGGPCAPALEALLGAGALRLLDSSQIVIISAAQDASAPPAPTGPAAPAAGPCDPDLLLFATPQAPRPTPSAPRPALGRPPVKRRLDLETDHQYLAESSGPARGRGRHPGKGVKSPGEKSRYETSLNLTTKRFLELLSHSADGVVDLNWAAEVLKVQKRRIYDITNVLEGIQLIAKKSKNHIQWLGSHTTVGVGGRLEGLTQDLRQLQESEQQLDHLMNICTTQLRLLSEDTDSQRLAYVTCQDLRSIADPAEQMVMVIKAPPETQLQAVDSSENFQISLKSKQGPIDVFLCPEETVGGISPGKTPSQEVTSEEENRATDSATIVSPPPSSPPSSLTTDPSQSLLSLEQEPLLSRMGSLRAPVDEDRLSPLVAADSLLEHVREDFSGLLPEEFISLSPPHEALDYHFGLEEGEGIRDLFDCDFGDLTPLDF
Method in brief: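 HepG2 cells transiently transfected with multiplexed cis-element reporter units, dosed for 24 h. Reporter mRNA measured by RT-PCR, 6-FAM primer-extension labeling, HpaI digestion and capillary electrophoresis; bidirectional fit versus DMSO baseline.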

[11] = ATG_E_Box_CIS: Attagene CIS-FACTORIAL HepG2 Assay for human Enhancer Box (E-box) (AID 2282936); conditions: HepG2 E-box cis-reporter transcription, actives raise or lower the signal
Method in brief: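 HepG2 cells transiently transfected with multiplexed cis-element reporter units sensing endogenous transcription factor activity; 24 h compound exposure. Reporter mRNA measured by RT-PCR, 6-FAM primer extension, HpaI digestion and capillary electrophoresis; bidirectional fit versus DMSO.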

[12] = ATG_M_61_CIS: Attagene CIS-FACTORIAL HepG2 Assay for M61 Transcription Factor (Internal Marker) (AID 2282937); conditions: HepG2 Attagene CIS-FACTORIAL M61 internal marker reporter; actives raise or lower the signal
Method in brief: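 Human liver HepG2, transient MRTU transfection (cis promoter elements), 24 h compound. Total RNA → oligo(dT) RT → PCR → FAM label → HpaI → CE. Internal background marker; bidirectional fitting, DMSO = baseline.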

[13] = ATG_EGR_CIS: Attagene CIS-FACTORIAL HepG2 Assay for human Early Growth Response 1 (EGR1) (AID 2282938); conditions: HepG2 Attagene CIS-FACTORIAL EGR reporter mRNA; actives raise or lower the signal
Method in brief: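 Transient transfection of human HepG2 with multiple cis-regulated reporter units, chemical exposure 24 h, total RNA isolated. Reverse transcription, PCR, fluorescent labelling and capillary electrophoresis quantify reporter transcripts; activity fitted bidirectionally against DMSO.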

[14] = ATG_M_19_CIS: Attagene CIS-FACTORIAL HepG2 Assay for M19 Transcription Factor (Internal Marker) (AID 2282939); conditions: HepG2 Attagene CIS-FACTORIAL M19 internal marker reporter; actives raise or lower the signal
Method in brief: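 Transfect HepG2 with MRTU reporter library → dose chemical, 24 h → isolate total RNA, reverse-transcribe with oligo(dT) → PCR, 6-FAM label, HpaI cut (2 h, 37 C) → capillary electrophoresis. Bidirectional fit vs DMSO.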

[15] = ATG_ERE_CIS: Attagene CIS-FACTORIAL HepG2 Assay for Estrogen Response Element (ERE) (AID 2282940); conditions: HepG2 ERE cis-reporter, Attagene RNA transcript; actives raise or lower the signal
Method in brief: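 Transient MRTU transfection of human HepG2; cis-element promoters; 24 h dosing; total RNA → RT (oligo dT) → PCR → 6-FAM primer extension → HpaI digest → CE fluorescence. Bidirectional fit, DMSO baseline.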

[16] = ATG_Ets_CIS: Attagene CIS-FACTORIAL HepG2 Assay for human Erythroblast Transformation Specific (ETS) (AID 2282941); conditions: HepG2 ETS cis-reporter transcription, actives raise or lower the signal
Method in brief: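 HepG2 cells transiently transfected with cis-promoter reporter transcription units were dosed for 24 h; reporter mRNA was measured by RT-PCR, 6-FAM primer extension, HpaI digestion and capillary electrophoresis, with bidirectional fitting against DMSO baseline.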

[17] = ATG_FoxO_CIS: Attagene CIS-FACTORIAL HepG2 Assay for human Forkhead box O (FoxO) (AID 2282943); conditions: HepG2 Attagene cis-reporter, FoxO element, mRNA; actives raise or lower the signal
Method in brief: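 HepG2 cells transiently transfected with cis-promoter-driven multiple reporter transcription units; 24 h after chemical dosing, reporter mRNA quantified by RT-PCR, fluorescent primer extension, HpaI digestion and capillary electrophoresis. Bidirectional fitting versus DMSO baseline.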

[18] = ATG_GATA_CIS: Attagene CIS-FACTORIAL HepG2 Assay for human GATA Binding Protein (AID 2282944); conditions: HepG2 GATA cis-element reporter, Attagene multiplex mRNA; actives raise or lower the signal
Method in brief: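 Transient MRTU transfection, HepG2, 24 h compound exposure. Total RNA → oligo(dT) RT → PCR → 6-FAM primer extension → HpaI cut → CE. Bidirectional fit vs DMSO.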

[19] = ATG_GLI_CIS: Attagene CIS-FACTORIAL HepG2 Assay for human Zinc Finger Protein GLI1 (AID 2282945); conditions: HepG2, Attagene cis-factorial reporter mRNA, GLI element; actives raise or lower the signal
Method in brief: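 HepG2 cells transiently transfected with cis-promoter multiplexed reporter units report endogenous transcription factor activity. After 24 h chemical exposure, reporter mRNA was quantified by RT-PCR, 6-FAM labelling, HpaI digestion and capillary electrophoresis, with bidirectional fitting against DMSO.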

[20] = molecular target: Hepatocyte nuclear factor 3-beta (Homo sapiens) (UniProt Q9Y261); test: ATG_FoxA2_CIS: Attagene CIS-FACTORIAL HepG2 Assay for human Forkhead box A2 (FOXA2) (AID 2282942); conditions: HepG2 cis-reporter transcription factor activity, 24 h; actives raise or lower the signal
Hepatocyte nuclear factor 3-beta (Homo sapiens), sequence (Q9Y261 whole entry, looked up): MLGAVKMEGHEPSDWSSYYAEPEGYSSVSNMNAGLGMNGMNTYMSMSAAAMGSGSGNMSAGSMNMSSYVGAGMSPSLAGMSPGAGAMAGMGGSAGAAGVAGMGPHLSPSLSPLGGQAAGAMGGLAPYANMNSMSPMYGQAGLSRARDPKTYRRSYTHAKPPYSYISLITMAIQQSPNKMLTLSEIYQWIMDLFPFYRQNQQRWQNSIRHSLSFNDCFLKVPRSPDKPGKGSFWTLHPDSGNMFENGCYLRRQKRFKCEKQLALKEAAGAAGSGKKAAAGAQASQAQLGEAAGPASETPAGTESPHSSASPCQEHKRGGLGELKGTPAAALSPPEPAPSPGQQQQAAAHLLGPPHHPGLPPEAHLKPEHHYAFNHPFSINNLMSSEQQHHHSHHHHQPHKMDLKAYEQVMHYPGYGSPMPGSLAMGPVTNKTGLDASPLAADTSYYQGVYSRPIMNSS
Method in brief: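 Transient MRTU transfection of HepG2 liver cells; 24 h treatment; total RNA → oligo(dT) RT → PCR → FAM primer extension → HpaI cut → CE. Bidirectional fit vs DMSO.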

Measured: outcome

Cc1ccc(N)c([N+](=O)[O-])c1
not listed: [20]
inactive: all other assays above

CCCC(C)CCC(C)=O (centres undefined)
inactive: all assays above
